Screening results: PubChem BioAssay, National Center for Advancing Translational Sciences (NCATS)
Sampled rows, rich in hits. Any-hit rate of the full collection: about 19%.
IL-1B inflam inh = qHTS for Inhibitors of Inflammasome Signaling: IL-1-beta AlphaLISA Primary Screen; AID 743279, 2014; activity change, % at 57.5 µM; THP-1 LPS/ATP IL-1B secretion, AlphaLISA, 16 h; hits give low values; 4.7% of 360,000 active; in the data active = activity change below about -50%; inconclusive = mostly about -30% to -49%
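Secreted IL-1B measured by AlphaLISA bead assay after 16 h compound exposure of THP-1 cells; compounds (final up to 57.5 uM) added 1 h before LPS (250 ng/mL) and ATP (1.25 mM) stimulation; lower signal means less secretion.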
TDP1 cell CPT = qHTS for Inhibitors of human tyrosyl-DNA phosphodiesterase 1 (TDP1): qHTS in cells in presence of CPT; chicken DT40 Tdp1-/-;hTDP1 cells + 20 nM CPT, ATP luminescence, 48 h; Potency, µM (doses to about 46.2 µM), without a hit: at the top dose activity change, negative = growth inhibition, most hits filed as inhibitors; 12% of 420,000 active; also: potency is read from the fitted curve at half-maximal effect; nearly all actives have a fitted effect of over 55% in size
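Chicken DT40 Tdp1-/- cells complemented with human TDP1, 400 cells/well, exposed to compounds plus 20 nM camptothecin for at least 48 h at 37 C; viability read as ATP content by CellTiter-Glo luminescence.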
HT1080 IDH1KD tx = qHTS for induction of synthetic lethality in tumor cells producing 2HG: qHTS for the HT-1080-IDH1KD cell line; Potency, µM (series often up to 46.1 µM), for the others: at the top dose activity, negative = toxicity, hits mostly cytotoxic; 2% of 360,000 active; HT-1080 IDH1 knockdown viability, ATP luminescence, 48 h;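 also: potency is read from the fitted curve at half-maximal effect; 0% = DMSO wells and -100% = cell-free medium wells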
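IDH1KD HT-1080 cells, 750/well, RPMI + 5% FBS; compound pinned after 2 h settling; 48 h, 37 °C; CellTiter-Glo luminescence; % activity normalised to DMSO and no-cell wells; curves fitted, classed by r2 and efficacy.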
HT1080NT lethal = qHTS for induction of synthetic lethality in tumor cells producing 2HG: qHTS for the HT-1080-NT fibrosarcoma cell line; HT-1080-NT fibrosarcoma viability, CellTiter-Glo ATP luminescence, 48 h; Potency, µM (series often up to 46.1 µM), for inactives: top-dose activity, negative = less viability, usual class: cytotoxic; 1.6% of 360,000 active;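 also: NT is the 2HG producing partner of a matched IDH1 knockdown line; potency is read from the fitted curve at half-maximal effect; 0% = DMSO-treated cells and -100% = media-only wells without cells; nearly all actives have a fitted effect of over 55% in size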
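Viability by CellTiter-Glo luminescence after 48 h compound exposure at 37C of HT-1080-NT cells (750/well, RPMI, 5% FBS). % activity scaled between DMSO wells and medium-only wells, then curve-fitted and categorized by curve class.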
ELG1 repair inh = qHTS screen for small molecules that inhibit ELG1-dependent DNA repair in human embryonic kidney (HEK293T) cells expressing luciferase-tagged ELG1. HEK293T ELG1-luciferase reporter, luminescence, 16 h; DNA damage induced by 5-fluorouridine. Potency, µM (titrated, usually from 46.1 µM), for the others: at the highest dose activity change, negative = inhibition, usual class: inhibitors. 2.3% of 330,000 active. AID 504467, 2011; also: potency is read from the fitted curve at half-maximal effect; nearly all actives have a fitted effect of over 55% in size
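Quantitative HTS, concentration-response format. 2,000 cells/well co-treated with 5-fluorouridine and compound, 16 hr in 5% CO2 at 37 °C; ONE-Glo luminescence read after 30 min.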
DT40 TDP1 no CPT = qHTS for Inhibitors of human tyrosyl-DNA phosphodiesterase 1 (TDP1): qHTS in cells in absence of CPT | 15% of 420,000 active | DT40 Tdp1-/- hTDP1 cells, no CPT, ATP luminescence, 48 h | Potency, µM (titrated, usually from 46.2 µM), without a hit: at the top dose activity change, negative = growth inhibition, usual class: inhibitors | AID 686978, 2013; also: potency is read from the fitted curve at half-maximal effect; nearly all actives have a fitted effect of over 55% in size
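Luminescent ATP content (CellTiter-Glo) served as the growth readout. Knockout chicken DT40 cells expressing human TDP1 were exposed to compounds without camptothecin for a minimum 48 hr at 37 °C.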
Numbers without * were called inactive; ? = inconclusive; nt = no result shown; [ ] = remark or other dose. Unless noted, calls follow the shape of the dose curve; as a rule, active = well fitted curve in the direction sought with a large enough effect; inconclusive = small, poorly fitted or top-dose-only effect, or another doubt; inactive = no such curve, though single readings can be large; an effect the other way counts as inactive or inconclusive. Unless noted, % is scaled to controls: 0 for no effect and ±100 for the full control effect.

SMILES	IL-1B inflam inh	TDP1 cell CPT	HT1080 IDH1KD tx	HT1080NT lethal	ELG1 repair inh	DT40 TDP1 no CPT
CC1(C(=O)NS(=O)(=O)c2cccc(F)c2)CCN1C(=O)Cc1ccc(-c2ccccc2)cc1 (configuration not stated)	16.2	0.7%	5.4%	-23.0%	nt	14.4%
COc1ccccc1CN1CCCC2(CCN(C(=O)c3cnccn3)CC2)C1	nt	?	nt	nt	nt	-2.8%
O=C1N/C(=N/N=C/c2ccc(O)cc2)SC1Cc1ccccc1 (configuration not stated)	36.2	-32.2%	12.0%	-11.6%	?	-11.0%
Cc1ccc2c(c1)C(c1ccc([N+](=O)[O-])cc1)=NNC(c1ccc(Br)cc1)=N2	-4.9	-22.2%	-1.5%	-3.8%	?	?
CC(=O)CCc1c(C)c2cccc(C)c2[nH]c1=O	-15.3	18.4µM*	-5.9%	?	6.1%	?
CSc1nc2sc3c(c2c(=O)n1C1CCCCC1)CCN(C)C3	-3.8	-8.8%	8.8%	5.7%	3.5%	?
COc1ccc(NC2=C(Cl)C(=O)N(c3ccccc3)C2=O)c(OC)c1	-22.1	18.4µM*	6.3%	11.8%	-3.9%	8.3%
COc1cc(CN2CCOc3ccc(CN4CCC(O)(c5cccnc5)CC4)cc3C2)cc(OC)c1	nt	5.8%[9.04 µM]	nt	nt	nt	-12.5%
CCn1c(=O)c2cc(C(=O)NCCc3ccc(OC)c(OC)c3)sc2c2ccccc21	nt	8.2µM*	nt	nt	nt	7.31µM*
Cc1ccc(NC(=O)/C(C#N)=C\c2ccc(-c3ccc(Cl)cc3)o2)c(C)c1	nt	11.6µM*	nt	nt	nt	-97.1%
N#Cc1ccccc1NC(=O)c1cc2c(=O)n3ccccc3nc2s1	nt	-4.7%	nt	nt	nt	-7.7%
COc1ccc(/C=C(\C)C(=O)NO)cc1	nt	2.0%	0.9%	0.3%	nt	-15.6%
Cc1cc2nnc(SCC(=O)Nc3ccc(F)c(Cl)c3)n2c2ccccc12	nt	0.6%	nt	nt	nt	?
Oc1ccc(-c2[nH]ncc2-c2cccc3cccnc23)c(O)c1	-24.9	23.1µM*	?	?	?	?
O=c1c2c([nH]c3ccccc13)CCC2	18.2	-6.9%	0.5%	8.4%	-0.1%	-8.7%
Cc1nn(Cc2ccccc2)c(Cl)c1/C=C1\NC(=S)NC1=O	-63.6*	?	-22.3%	0.2%	?	3.7%
Cn1cnc2c(=O)[nH]cc([N+](=O)[O-])c21	33.1	-4.3%	-10.0%	-0.9%	-10.2%	-3.7%
Cc1ccc(-n2c(=O)c3c(c4cc(C)ccc4n3C)n(Cc3ccc(F)cc3)c2=O)cc1	nt	-7.9%	nt	nt	nt	-18.9%
CCC(=O)Nc1nnc2n1CCS2	nt	-7.5%	nt	nt	nt	-2.7%
Cc1cccc(N2CCN(C(=O)CS(=O)(=O)c3cccc4nsnc34)CC2)c1C	nt	16.4µM*	nt	nt	nt	?
COc1ccc(C2=NN(c3ccccc3)C(c3ccc(OC)c(OC)c3)C2)cc1 (configuration not stated)	0.0	-19.0%	-16.1%	2.4%	?	-10.8%
CCOCCn1ccc2c(OCC(=O)Nc3cccc(F)c3)cccc2c1=O	nt	-28.9%	nt	nt	nt	?
C#CCN(C[C@@H]1[C@@H](OC(=O)NCCCCCC)[C@@H](OC(=O)NCCCCCC)Cn2c(=O)ccc(=O)n21)S(=O)(=O)c1ccc(C)cc1	-107.4*	4.61µM*	4.11µM*	4.61µM*	nt	3.26µM*
c1ccc(COc2ccc3nocc3c2)cc1	-6.8	-29.3%	0.8%	0.6%	?	-9.4%
Cc1ccc(CNC(=O)C(=O)Nc2c3c(nn2-c2ccc(F)cc2)CSC3)cc1	nt	?	nt	nt	nt	5.17µM*
SMILES	IL-1B inflam inh	TDP1 cell CPT	HT1080 IDH1KD tx	HT1080NT lethal	ELG1 repair inh	DT40 TDP1 no CPT
NC1=NC[C@H](Cc2ccc(O)cc2)N1CC1CCCCC1	-3.9	?	-4.3%	-2.4%	-3.2%	14.6µM*
Cc1nn(-c2ccccc2)c2nc(=O)n(-c3ccccc3)cc12	-7.1	8.2µM*	?	-0.8%	0.7%	7.31µM*
N=c1n(CCN2CCCC2)c2ccccc2n1CC(O)c1ccc(Cl)c(Cl)c1 (configuration not stated)	-21.9	5.8µM*	?	?	?	3.66µM*
O=C(NCc1ccccc1Cl)C1CCN(S(=O)(=O)c2ccc(N3CCCC3=O)cc2)CC1	-16.3	16.4µM*	16.9%	11.3%	13.9%	?
CC(C)CC(=O)Nc1ccc(S(=O)(=O)N2CCCC2)cc1	0.0	?	6.7%	6.2%	1.2%	-21.2%
COc1ccc(C2c3c(oc4ccccc4c3=O)C(=O)N2CCCN2CCOCC2)cc1 (configuration not stated)	6.7	?	4.8%	2.7%	nt	23.1µM*
N#CC1(NC(=O)CSc2nnc(C3CC3)n2N)CCCCC1	20.5	-1.8%	16.5%	15.4%	nt	-2.4%
CC(=O)N1c2ccc(S(=O)(=O)N3CCC(C(=O)Nc4cccc(Cl)c4C)CC3)cc2CC1C (configuration not stated)	nt	14.6µM*	nt	nt	nt	23.1µM*
Cc1ccc(C(=O)Nc2cccc(C(F)(F)F)c2)cc1Nc1ccccn1	27.0	20.6µM*	-1.4%	4.0%	-28.9%	16.4µM*
Cc1ccc(C(C)C)c(OCC(=O)Nc2c(C(=O)c3ccc(F)cc3)oc3ccccc23)c1	nt	-4.9%	nt	nt	nt	-8.6%
CCOc1ccccc1N1CCN(C2=C(NS(=O)(=O)c3cccs3)C(=O)c3ccccc3C2=O)CC1	-29.0	?	?	?	23.1µM*	25.9µM*
CN(C)C(=O)c1cc(C(=O)c2ccc(F)cc2F)c[nH]1	-6.7	18.2%	3.4%	22.9%	?	-21.9%
CC(C)CNC(=O)c1ccc(COc2ccc(Cl)cc2Cl)o1	?	14.6µM*	-7.2%	-0.9%	9.6%	20.6µM*
COc1ccc(CCNc2cc(C)nc3c(-c4ccc(Cl)cc4)cnn23)cc1OC	-15.0	20.6µM*	-27.7%	?	?	16.4µM*
Cc1cc(OCC(O)CN2CCN(c3ccccn3)CC2)cc(C)c1Cl (configuration not stated)	-69.0*	?	?	16.4µM*	-9.6%	?
CC(=O)Nc1ccc(NC(=O)C2CCN(c3c(NC(C)=O)c(C)nn3-c3ccccc3)CC2)cc1	nt	2.1%	nt	nt	nt	10.4%
CC1(C(=O)NC2CCCCCC2)CCN1C(=O)C1(c2ccccc2)CC1 (configuration not stated)	-2.9	11.6µM*	-5.0%	-9.9%	nt	18.4µM*
COC(=O)CC/C(O)=C1\C(=O)CC(C)(C)CC1=NCc1nc2ccccc2[nH]1	15.6	-25.7%	0.9%	5.6%	4.2%	?
